# Only some compounds are listed: those with a hit (about 3.5% of all), similar ones and a draw of the others.
# FBW7 activator: human FBW7 E3 ligase activation, primary screen. AID 1259310. Q969H0. normalized activity (activation), % at 26.1 µM. actives 0.13% (n = 650,000). AlphaScreen FBW7–phospho-cyclin E peptide binding, activator screen; in the data active means normalized activity above about 1.9%;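 further: purified mutant Fbw7 with reduced substrate affinity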
# GPR151 activ: activates the human receptor GPR151; PathHunter beta-arrestin GPR151 cells, luminescence; activation, % at 11.2 µM; actives 1% (n = 650,000); AID 1508602; in the data active means activation above about 4.9%;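 further: 0% = median of compound wells and 100% = cells with positive control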
# Target sequence (Q8TDV0 whole entry, looked up): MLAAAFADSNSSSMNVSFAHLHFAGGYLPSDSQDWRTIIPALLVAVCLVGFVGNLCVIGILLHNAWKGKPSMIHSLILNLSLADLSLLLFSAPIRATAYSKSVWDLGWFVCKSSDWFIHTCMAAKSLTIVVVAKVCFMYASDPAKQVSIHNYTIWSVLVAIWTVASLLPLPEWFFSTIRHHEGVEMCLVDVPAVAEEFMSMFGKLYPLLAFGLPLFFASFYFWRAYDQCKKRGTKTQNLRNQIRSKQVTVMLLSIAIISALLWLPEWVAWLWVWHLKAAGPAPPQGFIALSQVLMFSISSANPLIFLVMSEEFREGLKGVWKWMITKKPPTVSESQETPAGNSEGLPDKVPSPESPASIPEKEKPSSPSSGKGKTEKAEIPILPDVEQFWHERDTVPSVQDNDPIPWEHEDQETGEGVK
# MITF primary: inhibitors of human MITF. O75030. AlphaScreen MITF homodimerization, bead proximity signal. inhibition, % at 2.6 µM. actives 0.91% (n = 650,000); in the data active means inhibition above about 50%;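 further: 0% = vehicle wells with protein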
# TEAD-YAP inh: TEAD-YAP interaction inhibition; HEK-TIYL cells, TEAD-Gal4/YAP UAS-luciferase luminescence; inhibition, % at 9.12 µM; actives 1.4% (n = 640,000); AID 1259422; in the data active means inhibition above about 32%;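 further: 0% = median of test compound wells and 100% = reference inhibitor wells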
# An asterisk follows results filed as active.
SMILES,FBW7 activator,GPR151 activ,MITF primary,TEAD-YAP inh
CC(C)(C)c1ccc(S(=O)(=O)N2CCN(C(=O)c3ccccc3F)CC2)cc1,0,0,7,3
CN(Cc1ccccc1)c1ccnc2c(-c3cccc(CO)c3)cnn12,0,0,-18,76*
O=c1[nH]c2ccc(N=Cc3ccc(O)c(O)c3O)cc2[nH]1,-1,0,68*,-4
COC(=O)c1ccc(C)c(NS(=O)(=O)c2ccc(OC)cc2)c1,0,-1,5,66*
CCC(=O)c1cc(I)cc(I)c1O,0,1,-16,13
COc1cccc(-c2cc(C(=O)Nc3cc(OC)c(OC)c(OC)c3)on2)c1,0,0,4,42*
CN(c1ncccc1CNc1nc(Nc2ccc3c(c2)CC(=O)N3)ncc1C(F)(F)F)S(C)(=O)=O,0,-1,7,77*
CCOC(=O)C1=C(C)NC2=C(C(=O)C(C(=O)OCC)C(c3ccccc3OC)C2)C1c1cc(OC)ccc1OC (stereo unspecified),0,-2,4,10
Cc1nc2ccc(NS(=O)(=O)c3ccc(C(C)C)cc3)cc2s1,0,2,6,32*
O=C(O[C@@H]1Cc2c(O)cc(O)cc2O[C@@H]1c1cc(=O)c(O)c2c(O)c(O)cc([C@H]3Oc4cc(O)cc(O)c4C[C@H]3O)c2c1)c1cc(O)c(O)c(O)c1,0,4,106*,1
COc1cc(C(=O)Nc2sc3c(c2C#N)CCC3)cc(OC)c1OC,0,0,4,41*
O=C(O)CCC(=O)n1c(/C=C/c2ccccc2)nc2ccccc21,0,-9,-18,83*
Oc1ccc(Br)cc1CNc1nc2ccccc2[nH]1,0,0,74*,-10
COc1ccc(C)cc1-n1c(C)cc(/C=C2/C(=N)N3C=C(C)SC3=NC2=O)c1C,0,0,-7,51*
COc1cc(Cl)c(C)cc1NC(=O)COC(=O)c1cc(O)[nH]c(=O)c1,-1,-1,63*,18
CCSc1nsc(NC(=O)CCl)n1,0,0,5,12
C/C(=N/NC(=O)CC#N)C1COc2ccccc2O1 (stereo unspecified),1,1,15,12
Cc1ccc(C(=O)Nc2ccc(C)c(C)c2)cc1,0,-3,-14,67*
O=C(Nc1ccc2c(c1)OCO2)c1ccccn1,0,-10,-3,11
O=C(COc1ccc(C(=O)c2ccc(F)cc2)cc1)NCC(F)(F)F,0,-2,3,-8
O=C1N[C@@H](COCc2ccccc2)C(=O)N2CCN(C(=O)OCc3ccccc3)C[C@H]12,0,0,-8,3
CCOC(=O)c1c(C)oc2ccc(NS(=O)(=O)c3ccc(C)cc3)cc12,0,0,0,34*
Fc1ccc(CCn2c(C3COc4ccccc4O3)nc3ncc(-c4ccncc4)cc32)cc1 (stereo unspecified),0,2,2,51*
CCC(c1nnnn1C1CCCC1)N1CCN(Cc2ccccc2OC)CC1 (stereo unspecified),0,0,-8,-8
CC(C)CCN(C(=O)CCl)c1c(N)n(Cc2ccccc2)c(=O)[nH]c1=O,0,-2,13,68*
SMILES,FBW7 activator,GPR151 activ,MITF primary,TEAD-YAP inh
Fc1ccccc1CSc1nnnn1-c1ccccc1F,2.3*,-1,21,-13
Cc1cc(C(=O)COc2ncnc3sccc23)c(C)n1Cc1cccs1,0,-1,-19,33*
COc1ccc2c(c1)O/C(=C\c1ccc(OC(=O)N3CCOCC3)c(OC)c1)C2=O,0,1,7,-4
O=C(NCc1ccncc1)c1ccc(OC2CCN(Cc3cc4ccccc4o3)CC2)cc1,0,3,3,45*
COc1ccccc1N/C=C/C(=O)c1ccccc1,0,-1,5,46*
COc1ccc(OC)c(N2C(=O)NC(=O)/C(=C/c3cccs3)C2=O)c1,0,1,-2,-3
c1cc(-n2cnc3c(NCCN4CCOCC4)nc(N4CCC(N5CCOCC5)CC4)nc32)cs1,0,0,-2,43*
C=CCNc1ncnc2c1c(-c1ccccc1)cn2-c1cccc(Cl)c1,1,1,4,-8
COc1ccc(-c2nc(Nc3ccc(N4CCOCC4)cc3)c3ncn(-c4ccccc4)c3n2)cn1,0,-2,12,34*
Cc1nc2cnc(-c3ccc(O)cc3)cn2c1NC(=O)c1cccs1,0,0,3,-1
O=c1/c(=C/c2ccc(-c3cc(C(F)(F)F)cc(C(F)(F)F)c3)o2)sc2nc3ccccc3n12,0,1,-9,1
Cc1ccc(C)n1NC(=O)c1ccc(C(C)(C)C)cc1,1,0,20,-3

# Assay outcomes: PubChem, The Scripps Research Institute Molecular Screening Center
